# Screening results: PubChem, Broad Institute
# Most compounds without a hit are left out; they make up all but 3.1% or so of the library.
# RAD54 inh: inhibitors of human RAD54 branch migration. Q92698. inhibition, % at 10.4 µM. AID 602329. RAD54 Holliday junction branch migration, FAM/BHQ fluorescence. hit rate 0.14% among 360,000;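 active means mean normalized replicate activity at least 40 and at least half of replicates scoring 40 or more; inconclusive means only one of the two criteria met; inactive means mean below 40 and under half of replicates reaching 40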;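 further: 0% = median of neutral control wells and 100% = median of positive control wells; inhibitors cause a drop in the FAM fluorescence signal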
# dFosB act: enhances mouse delta FosB homodimer DNA binding; purified delta FosB, TAMRA-CDK5 oligo fluorescence polarization; percent of positive-control signal above neutral wells; hit rate 0.99% among 340,000; activation, % at 25 µM;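 active means mean activation above about 17%, with every replicate also reaching it, limit read from the data, passing the limit was not always enough; inconclusive means only one of the two conditions met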
# GSIS activator: GLuc luminescence reporter in INS-1E cells, primary screen for activators of glucose-dependent secretion of insulin; activation, % at 16.6 µM; hit rate 0.61% among 370,000; INS-1E GLuc reporter insulin secretion, 2-3 h;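 active means lowest replicate activation of at least 40%, so every replicate reaches that level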;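 further: 0% = median of neutral control wells and 100% = median of IBMX positive control wells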
# RAD52 anneal inh: RAD52 (human) annealing inhibition; hit rate 0.46% among 360,000; recombinant RAD52 DNA annealing, FRET fluorescence; P43351; inhibition, % at 18.7 µM;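 active means every replicate showing at least 50% inhibition; inconclusive means mean inhibition at least 50% but not in every replicate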
# Target sequence (P43351 whole entry, looked up): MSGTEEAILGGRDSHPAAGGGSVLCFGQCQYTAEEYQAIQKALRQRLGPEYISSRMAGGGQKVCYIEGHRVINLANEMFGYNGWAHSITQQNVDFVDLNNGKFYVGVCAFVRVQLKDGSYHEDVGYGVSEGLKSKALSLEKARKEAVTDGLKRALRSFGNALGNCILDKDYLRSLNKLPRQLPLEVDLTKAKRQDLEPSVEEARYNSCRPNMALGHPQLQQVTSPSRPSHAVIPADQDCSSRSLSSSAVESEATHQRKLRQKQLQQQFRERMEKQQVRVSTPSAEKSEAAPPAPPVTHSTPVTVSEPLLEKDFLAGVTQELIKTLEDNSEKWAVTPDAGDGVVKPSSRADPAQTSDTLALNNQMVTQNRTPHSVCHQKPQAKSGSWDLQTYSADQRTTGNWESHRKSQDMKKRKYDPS
# MLL AF4-AF9 inh: blocks AF4 peptide binding to human AF9. P42568. AlphaScreen, biotin-AF4 peptide binding to FLAG-AF9. inhibition, % at 10 µM. hit rate 0.47% among 350,000. AID 651704;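 active means every replicate reaching a set inhibition limit, whatever the replicate mean, cut at about 25% in these data; inconclusive means mean inhibition reaches that limit but some replicates miss it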;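 further: 0% = plate neutral control median and 100% = total signal loss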
# DENV2 CPE rescue: DENV2-induced cell death inhibition. CPE inhibition, % at 9.99 µM. hit rate 1.7% among 350,000. DENV2-infected cells, cytopathic effect rescue, plate reader; in the data active means CPE inhibition above about 20%, passing the limit was not always enough; inconclusive means no clear call, values can overlap the other calls; tested in BHK-21 cells;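 further: 0% = median of neutral control wells and 100% = median of positive control wells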
# Numbers without * were called inactive; u = inconclusive; x = no result given; ! = a repeat was not active.
SMILES,RAD54 inh,dFosB act,GSIS activator,RAD52 anneal inh,MLL AF4-AF9 inh,DENV2 CPE rescue
C[C@H](CO)N1C[C@H](C)[C@@H](CN(C)C(=O)Nc2ccccc2)Oc2c(cccc2N(C)C)C1=O,17.0,-7.4,6.4,-7.6,-2.4,1.9
COc1ccc(CCNC(=O)COC(=O)CSc2ccc(C(N)=O)cc2[N+](=O)[O-])cc1OC,-19.1,-6.6,46.0*,-20.6,-1.7,-1.9
Cc1cc(C)c2sc(N(CCCN(C)C)C(=O)c3ccc(S(=O)(=O)N(C)Cc4ccccc4)cc3)nc2c1,-2.0,2.5,-0.2,-34.7,5.5,17.8
COc1ccc(S(=O)(=O)NCCN2CCOCC2)c(C)c1C,0.6,-0.9,x,11.2,-2.8,-3.9
C[C@@H](CSc1ccc(Br)cc1)CN1CC[C@H](NC(=O)OCc2ccccc2)CCC1=O,1.3,-15.5,-60.8,-13.8,-3.5,75.4*
O=C(C[C@H]1C=C[C@H](NC(=O)Nc2cc(F)ccc2F)[C@@H](CO)O1)Nc1ccccc1,-4.4,x,-9.2,-6.8,0.8,-8.3
CCCNC(=O)N1CC2(CN(C(=O)c3ccncc3)C2)c2c([nH]c3cc(OC)ccc23)[C@@H]1CO,x,x,5.5,x,3.2,u
O=C(c1cccnc1)N1CC(=O)N2[C@H](C1)[C@@H](c1ccc(-c3ccccc3F)cc1)[C@@H]2CO,x,x,-6.3,-2.1,-0.1,34.7*
COc1ccc(S(=O)(=O)N(C)C[C@H]2Oc3ncc(/C=C/c4ccccc4)cc3C(=O)N([C@H](C)CO)C[C@@H]2C)cc1,3.1,x,x,17.1,7.0,-3.5
C[C@H](CO)N1C[C@H](C)[C@@H](CN(C)C(=O)Nc2ccccc2)Oc2ccc(NS(=O)(=O)c3ccccc3)cc2CC1=O,4.2,x,3.6,0.6,-3.8,1.1
Fc1ccccc1-c1nnc2n1N=C(c1ccc(OC(F)F)c(OCC3CC3)c1)CS2,1.7,9.8,34.2,-67.2,0.2,6.6
C[C@@H]1CCCCO[C@H](CN(C)Cc2ccc(C(F)(F)F)cc2)[C@H](C)CN([C@H](C)CO)C(=O)c2cc(NC(=O)c3ccccc3)ccc2O1,0.4,x,-9.2,-85.6,-0.3,6.3
COc1ccc(NC(=O)N(C)C[C@H]2Oc3ccc(NC(=O)Nc4ccc(F)cc4)cc3C(=O)N([C@H](C)CO)C[C@H]2C)cc1,2.5,x,-2.2,3.5,1.0,-11.6
C[C@@H]1CN([C@H](C)CO)C(=O)Cc2cc(NS(C)(=O)=O)ccc2O[C@@H]1CN(C)S(=O)(=O)c1ccc(Cl)cc1,-1.0,x,3.3,6.2,-0.5,13.0
COC(=O)C[C@@H]1C=C[C@@H](NS(=O)(=O)c2ccc(OC)cc2)[C@@H](CO)O1,-0.9,x,-2.8,-8.5,-3.0,23.3*!
COc1ccc(S(=O)(=O)N[C@@H]2C=C[C@@H](CC(=O)NCCc3ccccc3)O[C@@H]2CO)cc1,8.9,x,-4.0,-3.4,1.1,39.0*
Cc1ccc(S(=O)(=O)N(C)C[C@@H]2OCCCC[C@H](C)Oc3ccc(NS(=O)(=O)c4cn(C)cn4)cc3C(=O)N([C@H](C)CO)C[C@H]2C)cc1,-10.9,x,5.5,5.9,3.7,7.7
NC(=O)CC(NC(=O)Cc1cccc2ccccc12)c1ccc(NCCc2ccccc2F)c([N+](=O)[O-])c1 (stereo unspecified),7.6,-6.0,-0.3,-30.8,2.7,21.3*
Cc1ccc(S(=O)(=O)N2CC[C@H]3[C@H](CO)Nc4ccc(-c5ccccc5F)cc4[C@H]32)cc1,3.3,x,20.9,-5.5,2.1,18.2
CC(C)C1S/C(=N/N=C/c2ccco2)NC1=O (stereo unspecified),2.4,-1.8,x,x,x,x
CN1C(=O)c2cc(NC(=O)Nc3ccc(Cl)cc3)ccc2OC[C@@H]2O[C@@H](CC(=O)NCCN3CCCCC3)CC[C@@H]21,6.6,x,6.8,57.3*,11.6,-7.0
Cc1nc2cc(NC(=O)Nc3cccc([N+](=O)[O-])c3)ccc2n1C,14.8,1.8,x,-6.7,-0.7,34.5*
CSc1ccc(Cl)c(C(=O)NCCOc2cc(C)ccc2C(C)C)c1,-7.9,-4.5,-33.4,-1.6,-0.6,0.9
COc1ccc(NC(=O)N2CCCCN3[C@H](C2)[C@H](c2ccc(-c4ccccc4F)cc2)[C@@H]3CO)cc1,12.0,x,-25.3,-23.8,-12.4,30.4*
Nc1ccc(CCS(N)(=O)=O)cc1,-7.1,2.9,x,x,x,x
C[C@H](c1ccccc1)N1C[C@@H](COCc2ccccc2)Oc2cccc(Oc3ccc(C(C)(C)C)cc3)c2S1(=O)=O,x,x,5.8,-9.7,1.1,85.0*
C[C@H]1CN([C@@H](C)CO)C(=O)c2cccc(NC(=O)NC3CCCCC3)c2O[C@H]1CN(C)Cc1ccc(C(F)(F)F)cc1,4.0,x,-16.4,5.1,1.6,16.3
